Assay results from PubChem BioAssay (EPA / NIEHS).
Inconclusive results are not listed. Active and inactive are the calls of the source. Rule for the calls, unless noted: active = hit-call score of the fitted dose curve at least 0.9, where 1 is the maximum; inactive = score below 0.9.

Legend:
[1] = ATG_RORE_CIS: Attagene CIS-FACTORIAL HepG2 Assay for human RAR-related Orphan Receptor Element (RORE) (AID 2282959); details: HepG2 Attagene cis-factorial RORE reporter, mRNA; actives raise or lower the signal
How it was run: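 Transiently transfected HepG2 reporter cells were treated 24 h. Reporter transcripts were detected by RT-PCR and capillary electrophoresis, with bidirectional fitting against DMSO.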

[2] = ATG_Sox_CIS: Attagene CIS-FACTORIAL HepG2 Assay for human SRY-box transcription factor (SOX) (AID 2282960); details: HepG2 Attagene cis-factorial SOX reporter, mRNA; actives raise or lower the signal
How it was run: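 Gain- or loss-of-signal endpoint, fitted bidirectionally with DMSO as negative control. Based on reporter mRNA from transfected HepG2 cells harvested 24 h post-treatment and quantified via RT-PCR and capillary electrophoresis.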

[3] = molecular target: Transcription factor Sp1 (Homo sapiens) (UniProt P08047); assay: ATG_Sp1_CIS: Attagene CIS-FACTORIAL HepG2 Assay for human Specificity Protein 1 (Sp1) (AID 2282961); details: HepG2 Sp1 cis-reporter transcription, actives raise or lower the signal
How it was run: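 Endpoint reflects endogenous Sp1 transcriptional activity, not an exogenous fusion protein: HepG2 cells with transfected cis-regulated reporters, 24 h dosing, RT-PCR/capillary electrophoresis mRNA read-out, DMSO-normalised bidirectional fit.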

[4] = ATG_SREBP_CIS: Attagene CIS-FACTORIAL HepG2 Assay for human Sterol Regulatory Element Binding (SREBP) (AID 2282962); details: HepG2 Attagene cis-factorial SREBP reporter, mRNA; actives raise or lower the signal
How it was run: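 Readout: fluorescent reporter-transcript peaks resolved by capillary electrophoresis after RT-PCR. Cells were human HepG2 carrying transfected cis-promoter reporter constructs, dosed for 24 h. Gain or loss of signal was fitted against DMSO controls.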

[5] = molecular target: Signal transducer and activator of transcription 3 (Homo sapiens) (UniProt P40763); assay: ATG_STAT3_CIS: Attagene CIS-FACTORIAL HepG2 Assay for human Signal Transducer and Activator of Transcription 3 (STAT3) (AID 2282963); details: HepG2, Attagene cis-factorial STAT3 reporter transcription; actives raise or lower the signal
How it was run: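 Cis-factorial format: endogenous transcription factors in HepG2 drive transfected reporter units. After 24 h treatment, reporter RNA was reverse-transcribed, amplified, FAM-labelled and HpaI-digested before CE analysis; activity scored in both directions against DMSO.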

[6] = ATG_TA_CIS: Attagene CIS-FACTORIAL HepG2 Assay for human TA Basal Promoter (AID 2282964); details: HepG2 Attagene CIS-factorial TA basal promoter reporter; actives raise or lower the signal
How it was run: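 Transfected HepG2, 24 h compound exposure; RNA → RT-PCR → FAM primer extension → HpaI cut → CE fluorescence. Gain/loss-of-signal fitted against DMSO negative control. Background-control readout.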

[7] = ATG_TCF_b_cat_CIS: Attagene CIS-FACTORIAL HepG2 Assay for human T-Cell-Factor with beta-catenin (TCF/b-cat) (AID 2282965); details: HepG2 TCF/beta-catenin cis-reporter transcription, actives raise or lower the signal
How it was run: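 Endogenous transcription factor activity is captured through cis-promoter reporter constructs transiently introduced into human HepG2 liver cells. Induced reporter mRNA is measured after 24 h and fitted bidirectionally relative to DMSO.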

[8] = ATG_TAL_CIS: Attagene CIS-FACTORIAL HepG2 Assay for human TAL Basal Promoter (AID 2282966); details: HepG2 Attagene cis-factorial TAL promoter reporter; actives raise or lower the signal;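 note: background control endpoint measuring basal TAL promoter reporter mRNA not a specific factor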
How it was run: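 HepG2, transient MRTU transfection, 24 h compound exposure; RNA → oligo(dT) RT → PCR → 6-FAM primer extension → HpaI digest → CE fluorescence. Bidirectional curve fit vs DMSO. Background-control readout.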

[9] = ATG_TGFb_CIS: Attagene CIS-FACTORIAL HepG2 Assay for human Transforming Growth Factor (TGF) (AID 2282967); details: HepG2 Attagene CIS TGFb reporter, mRNA transcription; actives raise or lower the signal
How it was run: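 Readout: fluorescently labeled reporter cDNA fragments resolved by capillary electrophoresis after RT-PCR. Transfected HepG2 cells dosed for 24 h; endogenous TF activity at TGFB1-linked cis element; gain or loss fitted relative to DMSO.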

[10] = ATG_VDRE_CIS: Attagene CIS-FACTORIAL HepG2 Assay for human Vitamin D Receptor Element (VDRE) (AID 2282968); details: HepG2 VDRE cis-reporter transcription, actives raise or lower the signal
How it was run: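 Measures endogenous factor activity through cis-element-driven reporter transcripts in transiently transfected HepG2. Cells are treated 24 h; reporter mRNA is quantified by RT-PCR and capillary electrophoresis; fitting is bidirectional.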

[11] = molecular target: Nuclear receptor subfamily 1 group I member 3 (Homo sapiens) (UniProt Q14994); assay: ATG_CAR_TRANS: Attagene TRANS-FACTORIAL HepG2 Assay for human Constitutive Androstane Receptor (CAR) (AID 2282969; active = hit-call score of the fitted dose curve at least 0.9, where 1 is the maximum;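 note: activators raise reporter mRNA above DMSO so AC50 marks induction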); details: HepG2 Attagene TRANS-FACTORIAL CAR reporter
How it was run: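 Signal is reporter mRNA induction relative to DMSO, measured 24 h after dosing by RT-PCR with fluorescent primer extension and capillary electrophoresis. Human HepG2 liver cells carried transiently transfected chimeric NR-Gal4/GAL4-UAS reporter constructs.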

[12] = molecular target: X-box-binding protein 1 (Homo sapiens) (UniProt P17861); assay: ATG_Xbp1_CIS: Attagene CIS-FACTORIAL HepG2 Assay for human X-box Binding Protein 1 (XBP1) (AID 2282972); details: HepG2 XBP1 cis-element reporter, Attagene multiplex; actives raise or lower the signal
How it was run: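 Read-out: fluorescent reporter mRNA fragments resolved by capillary electrophoresis after RT-PCR. Human HepG2 liver cells carried transfected cis-promoter reporter units and were exposed to chemicals for 24 hours. Gain or loss of signal fitted relative to DMSO baseline.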

[13] = ATG_M_19_TRANS: Attagene TRANS-FACTORIAL HepG2 Assay for M19 Transcription Factor (Internal Marker) (AID 2282974; active = hit-call score of the fitted dose curve at least 0.9, where 1 is the maximum); details: HepG2 Attagene TRANS-FACTORIAL M19 internal marker reporter
How it was run: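 Using RT-PCR and capillary electrophoresis, reporter mRNA from transiently transfected human HepG2 cells was quantified following 24 h exposure; activity was fitted in the positive direction against DMSO.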

[14] = molecular target: Glucocorticoid receptor (Homo sapiens) (UniProt P04150); assay: ATG_GR_TRANS: Attagene TRANS-FACTORIAL HepG2 Assay for human Glucocorticoid Receptor (GR) (AID 2282978; active = hit-call score of the fitted dose curve at least 0.9, where 1 is the maximum;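 note: activators score as hits since higher reporter transcript over DMSO is fitted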); details: HepG2 Attagene TRANS GR reporter, mRNA transcription
How it was run: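 Exogenous NR-GAL4 fusion activity was assessed through induced GAL4-UAS reporter transcripts in transfected human HepG2 cells, quantified after 24 h by RT-PCR and fluorescent capillary electrophoresis with DMSO as baseline.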

[15] = molecular target: Estrogen receptor (Homo sapiens) (UniProt P03372); assay: ATG_ERa_TRANS: Attagene TRANS-FACTORIAL HepG2 Assay for human Estrogen Receptor alpha (ERa) (AID 2282970; active = hit-call score of the fitted dose curve at least 0.9, where 1 is the maximum); details: HepG2 Attagene TRANS ERa GAL4 reporter, mRNA
How it was run: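 Reporter mRNA induction after 24 hours, detected by fluorescent RT-PCR and capillary electrophoresis, gives the read-out. Cells are HepG2 transiently transfected with GAL4-UAS reporter transcription units responding to chimeric NR-Gal4. Activity is taken as gain of signal over DMSO baseline.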

[16] = molecular target: Androgen receptor (Homo sapiens) (UniProt P10275); assay: ATG_AR_TRANS: Attagene TRANS-FACTORIAL HepG2 Assay for human Androgen Receptor (AR) (AID 2282973; active = hit-call score of the fitted dose curve at least 0.9, where 1 is the maximum); details: HepG2 Attagene TRANS-FACTORIAL AR reporter transcription
How it was run: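 Readout is reporter transcript abundance, quantified by fluorescent RT-PCR products separated on capillary electrophoresis. Human HepG2 liver cells carried transiently transfected NR-Gal4 chimera plus GAL4-UAS reporter constructs and were dosed for 24 h; activity scored upward versus DMSO.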

[17] = ATG_GAL4_TRANS: Attagene TRANS-FACTORIAL HepG2 Assay for GAL4 (Internal Marker) (AID 2282976; active = hit-call score of the fitted dose curve at least 0.9, where 1 is the maximum); details: HepG2 Attagene TRANS GAL4 internal marker reporter
How it was run: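 RT-PCR/capillary electrophoresis readout of reporter mRNA. HepG2, transient MRTU transfection (GAL4-UAS reporters), 24 h compound exposure. Background-control endpoint, positive direction vs DMSO baseline.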

Measured: outcome

Chain of Signal transducer and activator of transcription 3 (Homo sapiens) (P40763 whole entry, looked up): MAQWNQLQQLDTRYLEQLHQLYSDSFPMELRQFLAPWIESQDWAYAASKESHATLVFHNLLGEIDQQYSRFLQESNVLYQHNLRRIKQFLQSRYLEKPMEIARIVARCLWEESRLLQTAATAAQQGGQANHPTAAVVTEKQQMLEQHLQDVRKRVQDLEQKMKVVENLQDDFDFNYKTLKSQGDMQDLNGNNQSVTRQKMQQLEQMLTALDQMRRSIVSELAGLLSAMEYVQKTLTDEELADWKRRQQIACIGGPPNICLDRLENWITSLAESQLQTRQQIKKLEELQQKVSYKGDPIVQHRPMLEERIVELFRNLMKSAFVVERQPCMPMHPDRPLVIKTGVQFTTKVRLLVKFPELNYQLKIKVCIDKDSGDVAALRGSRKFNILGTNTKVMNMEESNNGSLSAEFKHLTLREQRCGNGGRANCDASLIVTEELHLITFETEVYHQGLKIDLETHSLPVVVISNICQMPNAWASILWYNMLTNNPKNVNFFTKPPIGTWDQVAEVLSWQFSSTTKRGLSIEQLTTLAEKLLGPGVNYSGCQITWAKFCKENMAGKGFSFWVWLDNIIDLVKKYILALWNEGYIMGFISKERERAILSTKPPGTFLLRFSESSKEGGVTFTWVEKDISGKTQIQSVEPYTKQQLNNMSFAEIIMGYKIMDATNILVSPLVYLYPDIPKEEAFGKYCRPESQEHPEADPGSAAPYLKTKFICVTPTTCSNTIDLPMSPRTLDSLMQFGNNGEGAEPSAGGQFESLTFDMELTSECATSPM
Chain of Transcription factor Sp1 (Homo sapiens) (P08047 whole entry, looked up, the tested form may be a part): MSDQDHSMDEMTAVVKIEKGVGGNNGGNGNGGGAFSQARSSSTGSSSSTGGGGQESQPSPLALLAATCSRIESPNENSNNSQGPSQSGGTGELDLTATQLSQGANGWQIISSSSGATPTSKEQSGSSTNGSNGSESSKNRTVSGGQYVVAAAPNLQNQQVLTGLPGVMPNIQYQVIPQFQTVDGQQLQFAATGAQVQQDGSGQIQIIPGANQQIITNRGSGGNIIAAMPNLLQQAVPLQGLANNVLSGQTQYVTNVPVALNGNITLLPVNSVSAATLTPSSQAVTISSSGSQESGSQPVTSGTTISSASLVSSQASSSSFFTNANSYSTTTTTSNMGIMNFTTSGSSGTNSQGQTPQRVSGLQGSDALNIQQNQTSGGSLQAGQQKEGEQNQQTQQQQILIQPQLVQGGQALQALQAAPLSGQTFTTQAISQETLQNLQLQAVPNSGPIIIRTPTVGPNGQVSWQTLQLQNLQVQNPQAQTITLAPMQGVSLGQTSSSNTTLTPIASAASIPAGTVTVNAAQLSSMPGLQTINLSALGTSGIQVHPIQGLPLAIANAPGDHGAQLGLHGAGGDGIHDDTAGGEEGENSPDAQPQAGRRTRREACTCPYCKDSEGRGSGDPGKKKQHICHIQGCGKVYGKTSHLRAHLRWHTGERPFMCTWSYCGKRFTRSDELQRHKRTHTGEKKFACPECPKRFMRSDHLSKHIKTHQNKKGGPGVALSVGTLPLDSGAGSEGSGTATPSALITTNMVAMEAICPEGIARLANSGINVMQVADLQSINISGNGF
Chain of X-box-binding protein 1 (Homo sapiens) (P17861 whole entry, looked up, the tested form may be a part): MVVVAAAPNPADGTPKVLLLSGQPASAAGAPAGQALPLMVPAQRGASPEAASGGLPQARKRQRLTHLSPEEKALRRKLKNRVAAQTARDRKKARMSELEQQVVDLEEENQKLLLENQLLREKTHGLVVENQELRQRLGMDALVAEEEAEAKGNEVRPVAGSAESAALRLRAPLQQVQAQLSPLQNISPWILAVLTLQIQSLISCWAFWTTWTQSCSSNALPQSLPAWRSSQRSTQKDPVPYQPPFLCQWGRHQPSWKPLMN
Chain of Glucocorticoid receptor (Homo sapiens) (P04150 whole entry, looked up, the tested form may be a part): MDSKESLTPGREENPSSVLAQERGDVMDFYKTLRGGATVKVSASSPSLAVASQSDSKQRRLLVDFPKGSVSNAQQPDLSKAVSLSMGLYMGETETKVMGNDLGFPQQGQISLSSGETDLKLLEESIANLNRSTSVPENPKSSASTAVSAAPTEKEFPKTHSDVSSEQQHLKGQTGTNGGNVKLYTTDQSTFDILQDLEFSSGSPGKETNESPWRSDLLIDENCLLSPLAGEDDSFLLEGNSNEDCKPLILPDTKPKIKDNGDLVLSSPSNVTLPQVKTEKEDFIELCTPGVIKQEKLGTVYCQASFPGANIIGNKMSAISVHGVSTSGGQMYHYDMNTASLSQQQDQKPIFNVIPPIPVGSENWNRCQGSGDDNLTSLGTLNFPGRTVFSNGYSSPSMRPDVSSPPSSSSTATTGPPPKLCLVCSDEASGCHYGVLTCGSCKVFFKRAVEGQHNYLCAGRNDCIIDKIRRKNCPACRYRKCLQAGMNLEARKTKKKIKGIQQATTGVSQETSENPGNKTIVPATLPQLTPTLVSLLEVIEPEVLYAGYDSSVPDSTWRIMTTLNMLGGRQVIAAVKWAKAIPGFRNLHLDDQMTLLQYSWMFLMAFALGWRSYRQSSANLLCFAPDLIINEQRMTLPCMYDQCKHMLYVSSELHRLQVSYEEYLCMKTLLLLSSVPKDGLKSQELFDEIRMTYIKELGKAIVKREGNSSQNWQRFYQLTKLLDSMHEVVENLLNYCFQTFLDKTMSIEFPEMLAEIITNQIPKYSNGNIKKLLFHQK
Chain of Estrogen receptor (Homo sapiens) (P03372 whole entry, looked up, the tested form may be a part): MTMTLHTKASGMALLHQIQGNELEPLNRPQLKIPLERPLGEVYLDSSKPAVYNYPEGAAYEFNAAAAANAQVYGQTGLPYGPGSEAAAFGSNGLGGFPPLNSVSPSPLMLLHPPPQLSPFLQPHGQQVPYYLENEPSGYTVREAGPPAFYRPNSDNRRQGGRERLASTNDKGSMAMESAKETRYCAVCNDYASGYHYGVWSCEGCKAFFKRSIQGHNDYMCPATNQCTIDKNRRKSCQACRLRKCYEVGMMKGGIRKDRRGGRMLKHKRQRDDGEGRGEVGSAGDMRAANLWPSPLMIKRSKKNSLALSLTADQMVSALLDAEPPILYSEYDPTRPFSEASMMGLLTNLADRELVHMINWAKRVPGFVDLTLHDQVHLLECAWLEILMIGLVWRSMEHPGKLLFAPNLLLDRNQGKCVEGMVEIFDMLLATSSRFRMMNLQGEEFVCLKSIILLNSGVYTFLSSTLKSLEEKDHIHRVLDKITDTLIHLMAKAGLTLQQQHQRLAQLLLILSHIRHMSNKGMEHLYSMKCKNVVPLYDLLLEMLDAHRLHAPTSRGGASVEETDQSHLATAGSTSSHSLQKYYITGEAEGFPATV
Chain of Nuclear receptor subfamily 1 group I member 3 (Homo sapiens) (Q14994 whole entry, looked up, the tested form may be a part): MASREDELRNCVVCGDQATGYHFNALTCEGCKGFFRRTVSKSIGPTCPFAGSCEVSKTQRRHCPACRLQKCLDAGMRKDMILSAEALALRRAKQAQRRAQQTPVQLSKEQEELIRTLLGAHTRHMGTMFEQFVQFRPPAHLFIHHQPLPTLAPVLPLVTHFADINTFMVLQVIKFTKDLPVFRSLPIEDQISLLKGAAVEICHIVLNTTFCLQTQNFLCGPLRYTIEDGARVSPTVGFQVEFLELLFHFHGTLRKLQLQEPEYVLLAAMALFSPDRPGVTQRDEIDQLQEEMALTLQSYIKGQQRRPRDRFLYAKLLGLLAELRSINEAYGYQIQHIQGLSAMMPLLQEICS
Chain of Androgen receptor (Homo sapiens) (P10275 whole entry, looked up, the tested form may be a part): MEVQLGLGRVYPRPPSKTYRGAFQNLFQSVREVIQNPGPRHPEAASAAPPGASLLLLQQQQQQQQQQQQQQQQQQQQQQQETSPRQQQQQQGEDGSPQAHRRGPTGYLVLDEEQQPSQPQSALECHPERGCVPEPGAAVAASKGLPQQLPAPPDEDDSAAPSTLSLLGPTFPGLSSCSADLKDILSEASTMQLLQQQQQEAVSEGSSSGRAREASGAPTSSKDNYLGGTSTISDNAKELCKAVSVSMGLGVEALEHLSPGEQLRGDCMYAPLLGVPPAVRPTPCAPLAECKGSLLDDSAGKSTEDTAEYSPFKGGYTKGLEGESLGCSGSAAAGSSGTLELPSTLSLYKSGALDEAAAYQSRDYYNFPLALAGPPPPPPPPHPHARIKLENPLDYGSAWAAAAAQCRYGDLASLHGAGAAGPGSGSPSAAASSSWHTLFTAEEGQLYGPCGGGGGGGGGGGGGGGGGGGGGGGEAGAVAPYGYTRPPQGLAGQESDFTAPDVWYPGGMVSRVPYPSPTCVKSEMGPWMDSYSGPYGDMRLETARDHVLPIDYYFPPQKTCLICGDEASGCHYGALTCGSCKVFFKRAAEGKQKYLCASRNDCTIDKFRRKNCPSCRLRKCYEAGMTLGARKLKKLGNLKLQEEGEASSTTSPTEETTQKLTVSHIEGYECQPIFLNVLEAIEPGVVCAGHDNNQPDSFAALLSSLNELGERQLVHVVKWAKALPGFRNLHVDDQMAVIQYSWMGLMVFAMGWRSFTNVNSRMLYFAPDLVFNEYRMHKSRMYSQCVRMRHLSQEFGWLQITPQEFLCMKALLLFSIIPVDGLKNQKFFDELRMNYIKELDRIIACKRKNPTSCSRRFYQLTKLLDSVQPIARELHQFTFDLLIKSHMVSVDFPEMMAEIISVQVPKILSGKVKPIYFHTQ

COC(=O)Cc1ccccc1
not listed: [15] | [16] | [17]
inactive: all other assays above

CCC1(c2ccc(N)cc2)CCC(=O)NC1=O (configuration not stated)
not listed: [11] | [13]
inactive: all other assays above

Cc1ccc(N)cc1Cl
not listed: [13] | [14] | [16] | [17]
inactive: all other assays above
